Compounds with a hit are over-represented: about 3.1% of the library has one in this group of screens.
rTrxR1 inhibitor: rat TrxR1 inhibition | O89049 | recombinant rTrxR1, NADPH fluorescence consumption, selenite substrate | Potency, µM (highest dose often 114 µM), for the others: top-dose activity change, negative = inhibition, most hits filed as inhibitors | hit rate 1% among 390,000 | AID 588453; also: % is scaled to controls: 0 for no effect and ±100 for the full control effect; nearly all actives have a fitted effect of over 65% in size
Target sequence (O89049 whole entry, looked up): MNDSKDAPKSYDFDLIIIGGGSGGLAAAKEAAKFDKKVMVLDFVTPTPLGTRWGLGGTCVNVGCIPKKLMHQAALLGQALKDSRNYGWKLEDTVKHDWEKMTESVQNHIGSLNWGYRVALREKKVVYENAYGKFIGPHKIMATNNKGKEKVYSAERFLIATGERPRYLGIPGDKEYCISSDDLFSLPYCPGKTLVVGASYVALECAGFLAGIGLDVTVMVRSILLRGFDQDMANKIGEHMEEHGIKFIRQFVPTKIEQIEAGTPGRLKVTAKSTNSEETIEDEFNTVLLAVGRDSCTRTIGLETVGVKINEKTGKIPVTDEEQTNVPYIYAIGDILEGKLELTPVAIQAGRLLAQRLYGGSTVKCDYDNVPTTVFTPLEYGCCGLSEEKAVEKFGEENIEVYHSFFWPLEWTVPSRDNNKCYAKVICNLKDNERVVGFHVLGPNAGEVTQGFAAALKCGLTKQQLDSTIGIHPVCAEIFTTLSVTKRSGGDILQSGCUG
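Rat TrxR1 (90 nM in the dispensed reagent) was pre-reduced with 400 uM NADPH for 5 min at room temperature, then incubated with compound for 15 min. After 400 uM selenite was added, NADPH fluorescence (Ex 340/Em 450 nm) was followed for 8 min.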
mIDH1 inhibitor: blocks human mutant IDH1 R132H enzyme; IDH1-R132H enzyme, NADPH consumption, diaphorase/resazurin fluorescence; hit rate 0.093% among 390,000; Potency, µM (highest dose often 76.6 µM), for inactives: at the top dose activity change, negative = inhibition, usual class: inhibitors; also: % is scaled to controls: 0 for no effect and ±100 for the full control effect; nearly all actives have a fitted effect of over 65% in size
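IDH1-R132H (0.5 ug/mL) preincubated 30 min with compound, then NADPH (0.016 mM) and alpha-KG (2 mM) added; 80 min at RT, pH 7.5. Remaining NADPH coupled via diaphorase/resazurin to fluorescence (540/590 nm); concentration-response curves normalized to no-enzyme control.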
A549 tox-1: A549 cytotoxicity, counter-screen for Nrf2 inhibitors | A549 ARE-Fluc cells, CellTiter-Fluor viability, 18-24 h | Potency, µM (top dose mostly 46 µM), for inactives: at the highest dose activity change, negative = cytotoxicity, usual class: inhibitors | hit rate 0.16% among 390,000 | AID 504648; also: % is scaled to controls: 0 for no effect and ±100 for the full control effect
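Cytotoxicity counterscreen: CellTiter-Fluor fluorescence was measured in A549 ARE_Fluc cells after 18-24 h of compound exposure in a concentration series. The subsequent BugLite luminescent read reports ARE-luciferase activity.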
TrxR1 substrate: substrates of rat thioredoxin reductase 1 | Potency, µM (top dose mostly 114 µM), inactives show at the top dose activity change, negative = substrate turnover | purified TrxR1 substrate turnover, NADPH consumption readout | hit rate 0.01% among 390,000 | O89049; also: % is scaled to controls: 0 for no effect and ±100 for the full control effect; nearly all actives have a fitted effect of over 50% in size
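Rat TrxR1, dispensed at 90 nM, was prereduced with 400 uM NADPH (final) for 5 min at ~22 deg C, then incubated with compound 15 min before 400 uM selenite. A first-read NADPH fluorescence drop versus no-compound background flagged substrates.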
Nrf2 block: inhibitors of Nrf2 signaling. A549 ARE-Fluc reporter, luciferase luminescence, 18-24 h. Potency, µM (doses to about 46 µM), inactives show top-dose activity change, negative = inhibition, usual class: inhibitors. hit rate 2.1% among 360,000. AID 504444; also: % is scaled to controls: 0 for no effect and ±100 for the full control effect; nearly all actives have a fitted effect of over 60% in size
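Reporter: ARE-Fluc in A549. Exposure: 18-24 h, 37 °C, 5% CO2, 5% FBS OPTI-MEM. Readouts: fluorescent cytotoxicity (CellTiter-Fluor), then luminescent Nrf2 signal after BugLite.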
Mito fusion yeast: inhibitors of mitochondrial division or activators of mitochondrial fusion | S. cerevisiae fusion-defective mutant growth rescue, CellTiterGlo 48 h | Potency, µM (top dose mostly 46.1 µM), inactives show at the top dose growth rescue (activation), usual class: activators | hit rate 0.23% among 320,000; also: % of control where 0% means no effect; nearly all actives have a fitted effect of over 45% in size
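Temperature-sensitive fusion-defective S. cerevisiae (e.g. fzo1-1, mgm1-5) were grown with compound in YPEG medium (3% ethanol, 3% glycerol) for 48 hours at 37C. Growth rescue was measured as viability by CellTiterGlo luminescence after 10 minutes at ambient.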
FLuc enzyme inh: blocks purified firefly luciferase in Nrf2 counterscreen; purified firefly luciferase, luminescence inhibition; shares compounds with Nrf2 block; Potency, µM (highest dose often 57.5 µM), inactives show at the highest dose activity change, negative = inhibition, actives largely listed as inhibitors; hit rate 4% among 1,400; also: % is scaled to controls: 0 for no effect and ±100 for the full control effect; nearly all actives have a fitted effect of over 65% in size
A549 tox-2: A549 cytotoxicity, Nrf2 inhibitor counterscreen. shares compounds with Nrf2 block. A549 ARE-Fluc cells, cytotoxicity counterscreen. Potency, µM (doses to about 46.1 µM), without a hit: top-dose activity change, negative = cytotoxicity, actives largely listed as inhibitors. hit rate 2% among 1,400;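 also: cells exposed to compounds for 18 to 24 hours; % is scaled to controls: 0 for no effect and ±100 for the full control effect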
Nrf2 ARE inh: Nrf2 inhibition confirmed, A549 ARE-luciferase; hit rate 74% among 1,400; shares compounds with Nrf2 block; A549 ARE-firefly luciferase reporter, luminescence; Potency, µM (series often up to 46.1 µM), for inactives: at the highest dose activity change, negative = inhibition, actives largely listed as inhibitors; also: % is scaled to controls: 0 for no effect and ±100 for the full control effect; nearly all actives have a fitted effect of over 65% in size
Active calls of the source: *; [ ] = remark or other dose. Calls follow the shape of the dose curve; as a rule, active = well fitted curve in the direction sought with a large enough effect; inconclusive = small, poorly fitted or top-dose-only effect, or another doubt; inactive = no such curve, though single readings can be large; an effect the other way counts as inactive or inconclusive. Potency is read from the fitted curve at half-maximal effect.

Results for CCN(CC)c1ccc(C(=C2C=CC(=[N+](CC)CC)C=C2)c2ccccc2)cc1 ?
rTrxR1 inhibitor: 40µM*; mIDH1 inhibitor: 13%; A549 tox-1: 9.2µM*; TrxR1 substrate: -10%; Nrf2 block: 1.3µM*; FLuc enzyme inh: 21µM*; A549 tox-2: 6.5µM*; Nrf2 ARE inh: 0.73µM*

How did CCOc1ccc(NS(=O)(=O)c2ccc3c4c(cccc24)C(=O)N3)cc1 do in these assays?
rTrxR1 inhibitor: 19%; mIDH1 inhibitor: 4%; A549 tox-1: 0%; TrxR1 substrate: -2%; Nrf2 block: inconclusive

How did CCOC(=O)COc1ccc(-c2nnn(CC(=O)Nc3ccccc3)n2)cc1 do in these assays?
rTrxR1 inhibitor: 6%; A549 tox-1: -3%; TrxR1 substrate: 8%[11.4 µM]; Nrf2 block: 4%

What do the screens show for `COc1ccc(CCNC(=O)c2cccc([N+](=O)[O-])c2)cc1OC`?
rTrxR1 inhibitor: 7%; mIDH1 inhibitor: -7%; A549 tox-1: 3%; TrxR1 substrate: -6%; Nrf2 block: 2.6µM*; FLuc enzyme inh: 3%; A549 tox-2: -9%; Nrf2 ARE inh: 3.7µM*

Results for COc1ccc(CC(=O)NCc2nn(-c3ccccc3)nc2C)cc1OC ?
rTrxR1 inhibitor: 33%; mIDH1 inhibitor: -17%; A549 tox-1: 12%; TrxR1 substrate: 7%; Nrf2 block: -7%; Mito fusion yeast: -2%

What do the screens show for `CC(=O)N1N=C(c2ccc(Cl)cc2)CC1c1ccc([N+](=O)[O-])cc1` (stereo unspecified)?
rTrxR1 inhibitor: 25%; mIDH1 inhibitor: -6%; A549 tox-1: -5%; TrxR1 substrate: 1%; Nrf2 block: inconclusive; Mito fusion yeast: -1%

Results for COc1cccc(NS(=O)(=O)c2ccc3c(c2)CCC(=O)N3)c1 ?
A549 tox-1: -2%; Nrf2 block: inconclusive

Results for COc1ccc(C(CC(=O)NCc2ccco2)c2ccc(F)cc2)cc1 (stereo unspecified) ?
rTrxR1 inhibitor: -1%; mIDH1 inhibitor: 7%; A549 tox-1: -18%; TrxR1 substrate: -5%; Nrf2 block: 1%; Mito fusion yeast: -8%

What do the screens show for `C/C(Cl)=C\Cn1c(NCCc2ccccc2)nc2c1c(=O)n(C)c(=O)n2C`?
rTrxR1 inhibitor: 14%; mIDH1 inhibitor: 2%; A549 tox-1: -16%; TrxR1 substrate: 1%; Nrf2 block: 2.9µM*; Mito fusion yeast: 6%; FLuc enzyme inh: 1%; A549 tox-2: -11%; Nrf2 ARE inh: 7.3µM*

How did CCOc1ccc(CCNC(=O)c2cn(CC)c3ccc(S(=O)(=O)N4CCc5ccccc5C4)cc3c2=O)cc1OCC do in these assays?
rTrxR1 inhibitor: 27%; mIDH1 inhibitor: -6%; A549 tox-1: 5%; TrxR1 substrate: 1%; Nrf2 block: inconclusive

How did COc1ccc(CCN(C)C(=O)c2cccc(S(=O)(=O)N3CCN(c4ccc(F)cc4)CC3)c2)cc1OC do in these assays?
rTrxR1 inhibitor: 17%; mIDH1 inhibitor: 4%; A549 tox-1: -11%; TrxR1 substrate: -3%; Nrf2 block: 7.3µM*; FLuc enzyme inh: -1%; A549 tox-2: -9%; Nrf2 ARE inh: 5.2µM*

What do the screens show for `CC1=C(C(=O)OC2CCCCC2)C(c2cccnc2)n2nnnc2N1` (stereo unspecified)?
rTrxR1 inhibitor: -7%[57.1 µM]; mIDH1 inhibitor: 1%; A549 tox-1: -14%; TrxR1 substrate: 2%[57.1 µM]; Nrf2 block: 8.2µM*; Mito fusion yeast: inconclusive; FLuc enzyme inh: 4%; A549 tox-2: -16%; Nrf2 ARE inh: inconclusive

How did C(=C\c1ccnc2ccccc12)/c1ccccc1 do in these assays?
rTrxR1 inhibitor: -5%; TrxR1 substrate: 5%[0.0914 µM]

How did CCn1c(=NC(=O)CCS(=O)(=O)c2ccccc2)sc2cccc(OC)c21 do in these assays?
rTrxR1 inhibitor: 13%; mIDH1 inhibitor: 13%; A549 tox-1: -23%; TrxR1 substrate: 9%; Nrf2 block: inconclusive; Mito fusion yeast: 5%

What do the screens show for `Cc1ccc(NC(=O)COc2cccnc2[N+](=O)[O-])cc1S(=O)(=O)N1CCCCC1`?
rTrxR1 inhibitor: 5%; mIDH1 inhibitor: 5%; A549 tox-1: inconclusive; TrxR1 substrate: -6%; Nrf2 block: 7.3µM*; Mito fusion yeast: 10%; FLuc enzyme inh: -17%; A549 tox-2: -10%; Nrf2 ARE inh: inconclusive

What do the screens show for `CC(=O)Nc1ccc(NC(=O)c2cc(CN3CCCC3)on2)cc1`?
rTrxR1 inhibitor: 5%[57.1 µM]; mIDH1 inhibitor: -5%; A549 tox-1: 1%; TrxR1 substrate: -3%[57.1 µM]; Nrf2 block: inconclusive

How did CCC(CC)C(=O)Nc1ccc(Sc2ccc([N+](=O)[O-])cc2)cc1 do in these assays?
rTrxR1 inhibitor: 5%; mIDH1 inhibitor: 8%; A549 tox-1: inconclusive; TrxR1 substrate: -2%; Nrf2 block: 3.7µM*; Mito fusion yeast: 0%; FLuc enzyme inh: 1%; A549 tox-2: -10%; Nrf2 ARE inh: 18µM*

How did COc1cccc(/C=C/c2nc(C#N)c(N3CCCCCC3)o2)c1 do in these assays?
rTrxR1 inhibitor: 81%; mIDH1 inhibitor: -5%; A549 tox-1: inconclusive; TrxR1 substrate: 351%; Nrf2 block: -6%

Results for COC(=O)c1ccc2c(c1O)C(=O)c1ccccc1C2=O ?
rTrxR1 inhibitor: 21%; mIDH1 inhibitor: 7%; A549 tox-1: inconclusive; TrxR1 substrate: 10%; Nrf2 block: 3.3µM*; Mito fusion yeast: -10%; FLuc enzyme inh: 11µM*; A549 tox-2: 3.7µM*; Nrf2 ARE inh: 3.7µM*

Bioassay records (PubChem)
